Compound activity as filed in PubChem BioAssay.
14-3-3 Bad inh: disrupts binding of bovine 14-3-3 zeta to phospho-Bad peptide. P63103. TR-FRET 14-3-3zeta/Dy647-pBad peptide displacement, 1 h. inhibition, % at 21.7 µM. actives 0.71% (n = 220,000). AID 781;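 active = inhibition above about 70%, limit read from the data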
Target sequence (P63103 whole entry, looked up): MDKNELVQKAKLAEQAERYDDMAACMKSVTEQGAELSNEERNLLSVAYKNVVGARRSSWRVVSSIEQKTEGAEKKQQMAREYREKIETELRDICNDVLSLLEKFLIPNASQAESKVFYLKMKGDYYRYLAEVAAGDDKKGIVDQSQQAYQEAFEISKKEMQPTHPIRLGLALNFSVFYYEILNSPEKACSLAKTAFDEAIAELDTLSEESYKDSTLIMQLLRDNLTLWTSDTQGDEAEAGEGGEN
Bim-Mcl-1: inhibitors of Bim-Mcl-1 interaction, human. actives 0.1% (n = 190,000). AID 1009. Bead-based flow cytometry, Bim peptide-Mcl-1 binding. inhibition, % at 10 µM. Q07820; in the data active = inhibition above about 40%
Mcl1 Bid PPI: Mcl-1/Bid interaction inhibition; Q07820; inhibition, % at 21.7 µM; AID 1021; actives 0.97% (n = 220,000); TR-FRET Mcl-1/Bid-Dy647 peptide binding, 1536-well;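 active = compounds that cut the binding signal by more than half at the single screening dose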;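 also: His-tagged Mcl-1 with europium anti-His antibody binding Bid BH3 peptide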
NCF1 inh: inhibitors of human p47phox binding | P14598 | p47phox/p22phox peptide binding, fluorescence polarization, 2 h | inhibition, % at 24.7 µM | actives 0.53% (n = 220,000);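 active = inhibition above about 30%, limit read from the data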
Target sequence (P14598 whole entry, looked up): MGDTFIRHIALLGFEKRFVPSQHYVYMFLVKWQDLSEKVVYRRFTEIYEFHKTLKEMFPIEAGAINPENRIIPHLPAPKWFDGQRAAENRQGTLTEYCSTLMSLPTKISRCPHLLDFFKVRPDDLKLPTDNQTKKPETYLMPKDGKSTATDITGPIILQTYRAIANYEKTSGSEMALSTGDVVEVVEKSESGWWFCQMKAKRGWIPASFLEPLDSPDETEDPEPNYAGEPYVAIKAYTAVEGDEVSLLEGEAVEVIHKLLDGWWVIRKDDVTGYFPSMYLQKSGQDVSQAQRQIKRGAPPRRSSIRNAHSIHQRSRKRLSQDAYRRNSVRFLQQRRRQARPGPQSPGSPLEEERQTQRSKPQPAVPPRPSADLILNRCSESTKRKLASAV
Calpain2 inh: calpain II (pig) inhibition; inhibition, % at 16 µM; AID 1236; actives 0.37% (n = 220,000); purified calpain II, fluorogenic peptide substrate, 30 min;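 active = inhibition above about 50%, limit read from the data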
Mcl1 Noxa PPI: Mcl-1/Noxa interaction inhibition; AID 1022; Q07820; TR-FRET Mcl-1/Noxa peptide binding, 2 h; actives 1.5% (n = 220,000); inhibition, % at 21.7 µM;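 active = compounds that cut the protein-peptide binding signal by more than 50% relative to plate controls in a single-dose test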;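 also: His-tagged Mcl-1 with rhodamine Noxa BH3 peptide and terbium anti-His antibody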
Each line names hits and unclear results; the compound was inactive in the other large screens; [ ] = dose if it differs, or a comment. The list is not random: actives were taken first. Their share in the collection is about 3.4%.

CCN(CC)CCCOc1nc(C)nc2c1oc1ccccc12	14-3-3 Bad inh 77
COC(=O)c1sc(Nc2ccccc2)nc1C	none
CCSc1nc2sc3c(c2c(=O)[nH]1)CCCC3	none
Cc1nc(S/C(=C\c2ccc(-c3ccc(C(=O)O)c(Cl)c3)o2)C(=O)O)n[nH]1	14-3-3 Bad inh 86, Mcl1 Bid PPI 55, Mcl1 Noxa PPI 93 (no result: Bim-Mcl-1)
N#Cc1nc(-c2ccc(OCc3ccccc3)cc2)oc1N1CCC(C(N)=O)CC1	NCF1 inh 55.3
CCOc1ccc(NC(=O)c2ccc(NC(=O)CSc3nc4ccccc4c(=O)[nH]3)cc2)cc1	none
Cc1cc(C2=NNC(=NC3CC3)SC2)c(C)n1-c1c(C)n(C)n(-c2ccccc2)c1=O	Mcl1 Noxa PPI 51.8
COC(=O)CC(NS(=O)(=O)c1cccs1)c1cccc2ccccc12 (stereo unspecified)	Calpain2 inh 60
Cc1ccccc1NC(=O)c1cc(C(=O)c2cc(Cl)ccc2O)cn(-c2ccccc2C)c1=O	none
CCCn1c(N)c(N(CCOC)C(=O)/C=C/c2cccc(Cl)c2)c(=O)[nH]c1=O	none
CC(C)N(Cc1cc2ccccc2[nH]c1=O)C(=O)c1ccco1	none
CN(C)S(=O)(=O)c1ccc(C(=O)OCC(=O)c2ccc3c(c2)NC(=O)CO3)cc1	none (no result: Bim-Mcl-1)
CCCC(c1nnnn1Cc1cccs1)N1CCN(C2CCCC2)CC1 (stereo unspecified)	none
O=C(CN1CCC(N2CCCCC2)CC1)N1CCCc2ccccc21	14-3-3 Bad inh 87
O=C(O)CCCCC1CCSS1 (stereo unspecified)	14-3-3 Bad inh 99.2, Mcl1 Bid PPI 97.2, Mcl1 Noxa PPI 73.7
COc1ccc(C(=O)N2CC3(C)CC2CC(C)(C)C3)cc1 (stereo unspecified)	NCF1 inh 56.2
CN1CCN(C(=O)CSc2nc(-c3cccs3)ccc2C#N)CC1	Mcl1 Noxa PPI 56
CNC(=O)NC(=O)COC(=O)c1ccccc1OCc1ccccc1	Mcl1 Noxa PPI 54.5
CN(C)CCCOc1ccc(Cl)cc1Br	Mcl1 Bid PPI 53.4
CSc1sc(C(=O)NC(=O)NCc2ccncc2)c(C)c1-c1ccon1	none (no result: Bim-Mcl-1)
CC(=O)C1=C(C)NC(SCC(N)=O)=C(C#N)C1c1cccnc1 (stereo unspecified)	Mcl1 Bid PPI 97
COc1ccc2oc(=O)c(-c3csc(Nc4ccc(O)cc4)n3)cc2c1	Mcl1 Noxa PPI 73
COc1ccc(NC(=O)C2=C(C)NC(=O)NC2c2cccc(OC)c2OC)c(OC)c1 (stereo unspecified)	Bim-Mcl-1 43.0
O=C(NC1CCCCC1)c1c2c(nc3ccccc13)CCC2	none
CSc1nc(N)nc(C2CC2)n1	none (no result: Bim-Mcl-1)
CCOC(=O)c1cccc(Nc2nc(C)cc(C)n2)c1	14-3-3 Bad inh 70.8
CC1=CC(=C(C#N)c2nc3ccccc3s2)C=C(C)N1CC1CCCO1 (stereo unspecified)	none
Cc1ccc(-c2nn3c(C)nnc3s2)cc1NC(=O)c1ccc(-c2ccc(Cl)cc2Cl)o1	14-3-3 Bad inh 85.5[fluorescence artefact?]
O=C1NC(=S)N/C1=C/c1cccc([N+](=O)[O-])c1	none
Cc1cccc(OCC(=O)Nc2ccc3c(c2)OCO3)c1C	none
Cc1cc(C)n(CCCNCC(O)c2ccccc2)n1 (stereo unspecified)	14-3-3 Bad inh 85
COc1ccc2c(c1O)-c1ccccc1CCN(C)C2	none
O=C(CCC(=O)OC(C(=O)c1ccccc1)c1ccccc1)Nc1ccccc1 (stereo unspecified)	14-3-3 Bad inh 87.1
Clc1ccc(Sc2oc(/C=N/n3cnnc3)cc2Br)cc1	none
Cc1ccc(S(=O)(=O)Nc2cc(C(=O)Nc3cc(C)cc(C)c3)ccc2Cl)cc1	none
O=C(O)c1ccc2nc(-c3ccccc3)c(-c3ccccc3)nc2c1	none
CN(C)CC(C)(C)CNC(=O)C1CCN(Cc2ccccc2O)CC1	Mcl1 Bid PPI 58.5
C#CCOCCOCCOCCNc1nc(N2CCN(C(=O)[C@H]([C@@H](C)CC)n3cc(CCCN=C(N)N)nn3)CC2)nc(N2CCN(C(=O)[C@H]([C@@H](C)CC)n3cc(CCCN=C(N)N)nn3)CC2)n1	14-3-3 Bad inh 77, Mcl1 Bid PPI 62
O=C(Nc1nc(-c2cccnc2)cs1)c1cccc([N+](=O)[O-])c1	14-3-3 Bad inh 79.2, Mcl1 Noxa PPI 63.1
O=C(OCC(=O)N1CCCC1)c1c2c(nc3ccccc13)CCCCC2	none
CCCCCC(=O)NCc1c(C(F)(F)F)nn(C)c1N1CCOCC1	none
Cc1c(C(=O)N2CCC(C)CC2)sc2ncnc(N3CCN(c4ccccc4)CC3)c12	Calpain2 inh 63.0
Cc1ccccc1N1CCN(Cc2c[nH]c3ccccc23)CC1	14-3-3 Bad inh 71
O=C(Nc1ccc(F)cc1)Nc1csc2ccccc12	none (no result: Bim-Mcl-1)
O=c1c(-c2ccc(O)cc2)coc2cc(O)cc(O)c12	none (no result: Bim-Mcl-1)
C=CCNc1nc(-c2cc3ccccc3o2)cs1	Mcl1 Bid PPI 55
CSc1ccc(S(=O)(=O)Nc2ccc(S(=O)(=O)Nc3ccc(C)cc3)cc2)cc1	none
O=C(CCCCCCCCN1C(=O)c2ccccc2C1=O)N1CCOCC1	none (no result: Bim-Mcl-1)
CCc1ccccc1NC(=O)COc1ccc(C(=S)N2CCCC2)cc1	none
COc1ccccc1N1CCN(CC(=O)NCC2CCCO2)CC1 (stereo unspecified)	14-3-3 Bad inh 75.5
N#Cc1ccc(CSc2nnc(NC(=O)c3ccc(=O)[nH]c3)s2)cc1	none (no result: Bim-Mcl-1)
CCOc1ccccc1NC(=O)N1CCC(NC(=O)c2cccc(C)c2)CC1	14-3-3 Bad inh 80.0[fluorescence artefact?]
O=C(NCCc1ccccc1)c1cc(=O)[nH]c2ccccc12	none
COC(=O)c1ccc(Oc2coc3cc(OCc4ccc([N+](=O)[O-])cc4)ccc3c2=O)cc1	Mcl1 Bid PPI 94, Mcl1 Noxa PPI 55
COc1ccccc1OCCCCN1CCN(c2ccccc2OC)CC1	14-3-3 Bad inh 80.6
C=CCc1ccc(O)c(-c2ccc(O)c(CC=C)c2)c1	none
CC1CCN(c2ccc(NC(=O)Cc3ccccc3)cc2)CC1	Mcl1 Noxa PPI 87
COc1cccc(NC(=O)c2cc(-c3ccncc3)nc3c(C)cc(C)cc23)c1	none
Cc1nnc(SCC(=O)c2cc(C)n(-c3ccc4c(c3)OCO4)c2C)s1	none
Cn1c(-c2cc3c(C(F)(F)F)nn(C)c3s2)n[nH]c1=S	none
Cc1cc(C)c(NC(=O)Cn2cc3c(n2)CCCC3)c(C)c1	Calpain2 inh 69
Cc1ccc(C(=O)Nc2cccc([N+](=O)[O-])c2)cc1S(=O)(=O)Nc1ccc(C(=O)O)cc1	NCF1 inh 60.1
Cc1cc(=O)oc2cc(OCC(=O)N/N=C/c3ccccc3[N+](=O)[O-])ccc12	Mcl1 Bid PPI 63.4
C=C(C)C(=O)Nc1cccc(C2=NOC3(C2)C[C@H](C(N)=O)N(C(=O)CC)C3)c1 (stereo partly specified)	Mcl1 Noxa PPI 69 (no result: Bim-Mcl-1)
